# Assay results reported in PubChem BioAssay.
# Activity calls are given as the source filed them.
# Experiments:
# [1] = E. coli DRC41 culture turbidity changes, primary screen, E. coli filamentation inducer project, strain DRC41, OD650, 48 h (AID 1152);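 further: E. coli MC1000 strain DRC41 lacking acrAB efflux pump and sulA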; details: E. coli DRC41 (acrAB sulA), higher = more signal, called active from +8 up or from −8 down
# [2] = small-molecule binders of probe aLefty1, primary screen, biochemical, small-molecule microarray, 635/667 nm fluorescence (AID 1153); details: higher = more signal;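 further: score merges spot fluorescence with signal-to-noise ratio from the scanned slide images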
# [3] = PSAC antagonists in infected red cells, primary screen, cell-based, P. falciparum Indochina, OD700, 1 h (AID 1154); details: P. falciparum Indochina infected RBC osmotic lysis, higher = more signal, called active from +8 up or from −8 down
# [4] = PSAC antagonists in infected red cells, primary screen, cell-based, P. falciparum Indochina, OD700, 2 h (AID 1155);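 further: lysis reports solute entry through the parasite surface anion channel PSAC; channel blockers reduce lysis of infected cells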; details: P. falciparum Indochina infected erythrocytes, osmotic lysis OD700; higher = more signal, called active from +8 up or from −8 down
# [5] = osmotic lysis modulators in infected erythrocytes, primary screen, PSAC antagonist project, cell-based, P. falciparum Indochina, OD700, 3 h (AID 1156); details: higher = more signal, called active from +8 up or from −8 down
# [6] = PSAC antagonists in infected red cells, primary screen, cell-based, P. falciparum Indochina, OD700, 18 h (AID 1157); details: P. falciparum Indochina infected erythrocytes, osmotic lysis OD700, 18 h; higher = more signal, called active from +8 up or from −8 down
# [7] = modulators of S6 phosphorylation in cells, primary screen, cell-based, A549, cytoblot, luminescence, serum-stimulated (AID 1158); details: A549 phospho-S6 cytoblot, 5 h, higher = more signal;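 further: serum-stimulated A549 lung adenocarcinoma cells; signal is phosphorylated S6 detected by cytoblot immunostaining with HRP secondary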
# [8] = target: NADPH oxidase 2 (Homo sapiens) (UniProt P04839); experiment: NOX2-dependent H2O2 signal modulators, primary screen, NOX inhibitor project, cell-based, HEK293-NOX2, PMA-stimulated, Amplex Red fluorescence (AID 1159); details: 45 min, higher = more signal, called active from +8 up or from −8 down; further: test concentration not given here
# [9] = target: NADPH oxidase 4 (Homo sapiens) (UniProt Q9NPH5); experiment: NOX4-dependent H2O2 signal modulators, primary screen, NOX inhibitor project, cell-based, HEK293-NOX4, tetracycline-induced, Amplex Red fluorescence (AID 1160); details: 45 min, higher = more signal, called active from +8 up or from −8 down
# [10] = target: NADPH oxidase 5 (Homo sapiens) (UniProt Q96PH1); experiment: NOX5-dependent H2O2 signal modulators, primary screen, NOX inhibitor project, cell-based, HEK293-NOX5, Amplex Red fluorescence (AID 1161); details: HEK293-NOX5, ionomycin, 45 min, higher = more signal
# [11] = A549 cell viability effects, profiling panel, calcein-AM fluorescence, 48 h, basal (AID 1162); details: higher = more signal; further: test concentration not given here
# [12] = adipocyte viability effects, profiling panel, cell-based, 3T3-L1 adipocytes, calcein-AM fluorescence, 48 h, basal (AID 1163); details: 3T3-L1 adipocytes viability, higher = more signal; further: test concentration not given here
# [13] = HepG2 cell viability effects, profiling panel, calcein-AM fluorescence, 48 h, basal (AID 1164); details: higher = more signal; further: test concentration not given here
# [14] = MM1S cell viability effects, profiling panel, calcein-AM fluorescence, 48 h, basal (AID 1165); details: higher = more signal;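 further: viability of MM1S multiple myeloma cells under basal unstimulated conditions; test concentration not given here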
# [15] = basal RPMI8226 viability, no added stimulus, profiling panel, cell-based, calcein-AM fluorescence, 48 h, PK04 Diversity Set (AID 1166); details: RPMI8226 myeloma viability, higher = more signal;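 further: cells grown under basal conditions without added stimulus; test concentration not given here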
# [16] = basal HepG2 mitochondrial membrane potential changes, profiling panel, cell-based, JC-1 fluorescence, 24 h, 100 nL compound (AID 1167); details: higher = more signal; further: test concentration not given here
# [17] = basal 3T3-L1 adipocyte mitochondrial potential changes, profiling panel, cell-based, JC-1 fluorescence, 3T3-L1 adipocytes, 24 h, 100 nL compound (AID 1168); details: JC-1 mitochondrial fluorescence, higher = more signal, called active from +8 up or from −8 down; further: test concentration not given here
# [18] = basal RPMI8226 mitochondrial membrane potential changes, profiling panel, cell-based, JC-1 fluorescence, 24 h, 100 nL compound (AID 1169); details: RPMI8226 myeloma, JC-1 mitochondrial potential fluorescence, higher = more signal; further: test concentration not given here
# [19] = basal MM1S mitochondrial membrane potential changes, profiling panel, cell-based, JC-1 fluorescence, 24 h, 100 nL compound (AID 1170); details: higher = more signal; further: test concentration not given here
# [20] = A549 lung cancer cell viability effects, profiling panel, resazurin fluorescence, 24 h, PK04 Diversity Set (AID 1171); details: higher = more signal, called active from +8 up or from −8 down; further: test concentration not given here
# NADPH oxidase 5 (Homo sapiens), sequence (Q96PH1 whole entry, looked up): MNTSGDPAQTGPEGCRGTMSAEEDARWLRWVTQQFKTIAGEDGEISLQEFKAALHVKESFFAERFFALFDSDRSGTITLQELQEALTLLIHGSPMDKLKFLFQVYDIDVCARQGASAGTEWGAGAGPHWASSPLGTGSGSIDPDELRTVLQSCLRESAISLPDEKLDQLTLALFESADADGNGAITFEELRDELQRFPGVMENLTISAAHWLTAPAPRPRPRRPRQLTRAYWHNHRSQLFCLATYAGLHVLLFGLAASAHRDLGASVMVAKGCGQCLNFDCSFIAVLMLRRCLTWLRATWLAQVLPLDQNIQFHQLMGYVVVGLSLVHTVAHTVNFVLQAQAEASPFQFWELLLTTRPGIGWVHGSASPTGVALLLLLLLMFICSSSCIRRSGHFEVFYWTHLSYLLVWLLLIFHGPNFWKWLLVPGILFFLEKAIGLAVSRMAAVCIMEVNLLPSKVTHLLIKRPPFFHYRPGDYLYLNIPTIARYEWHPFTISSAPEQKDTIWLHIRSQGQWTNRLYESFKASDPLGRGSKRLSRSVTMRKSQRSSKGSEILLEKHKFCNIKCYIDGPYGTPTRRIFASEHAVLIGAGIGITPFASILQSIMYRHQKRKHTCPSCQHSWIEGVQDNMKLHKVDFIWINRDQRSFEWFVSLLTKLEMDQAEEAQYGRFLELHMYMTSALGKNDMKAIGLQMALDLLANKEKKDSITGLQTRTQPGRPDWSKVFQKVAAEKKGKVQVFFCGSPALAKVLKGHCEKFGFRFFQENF
# NADPH oxidase 4 (Homo sapiens), sequence (Q9NPH5 whole entry, looked up): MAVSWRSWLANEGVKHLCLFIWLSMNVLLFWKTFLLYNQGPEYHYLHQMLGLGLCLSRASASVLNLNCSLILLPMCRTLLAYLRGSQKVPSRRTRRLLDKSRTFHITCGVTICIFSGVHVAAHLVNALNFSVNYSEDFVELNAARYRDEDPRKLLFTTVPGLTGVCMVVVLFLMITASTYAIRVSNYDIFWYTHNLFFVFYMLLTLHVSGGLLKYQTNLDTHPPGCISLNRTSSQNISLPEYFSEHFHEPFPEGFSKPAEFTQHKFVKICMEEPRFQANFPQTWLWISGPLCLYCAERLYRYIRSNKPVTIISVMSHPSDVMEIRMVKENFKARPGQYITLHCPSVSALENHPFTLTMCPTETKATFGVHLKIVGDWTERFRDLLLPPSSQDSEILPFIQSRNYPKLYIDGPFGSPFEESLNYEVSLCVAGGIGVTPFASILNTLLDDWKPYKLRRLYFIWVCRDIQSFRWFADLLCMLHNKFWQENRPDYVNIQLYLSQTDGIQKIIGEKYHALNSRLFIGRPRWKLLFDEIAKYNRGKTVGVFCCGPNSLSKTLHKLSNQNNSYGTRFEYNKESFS
# NADPH oxidase 2 (Homo sapiens), sequence (P04839 whole entry, looked up): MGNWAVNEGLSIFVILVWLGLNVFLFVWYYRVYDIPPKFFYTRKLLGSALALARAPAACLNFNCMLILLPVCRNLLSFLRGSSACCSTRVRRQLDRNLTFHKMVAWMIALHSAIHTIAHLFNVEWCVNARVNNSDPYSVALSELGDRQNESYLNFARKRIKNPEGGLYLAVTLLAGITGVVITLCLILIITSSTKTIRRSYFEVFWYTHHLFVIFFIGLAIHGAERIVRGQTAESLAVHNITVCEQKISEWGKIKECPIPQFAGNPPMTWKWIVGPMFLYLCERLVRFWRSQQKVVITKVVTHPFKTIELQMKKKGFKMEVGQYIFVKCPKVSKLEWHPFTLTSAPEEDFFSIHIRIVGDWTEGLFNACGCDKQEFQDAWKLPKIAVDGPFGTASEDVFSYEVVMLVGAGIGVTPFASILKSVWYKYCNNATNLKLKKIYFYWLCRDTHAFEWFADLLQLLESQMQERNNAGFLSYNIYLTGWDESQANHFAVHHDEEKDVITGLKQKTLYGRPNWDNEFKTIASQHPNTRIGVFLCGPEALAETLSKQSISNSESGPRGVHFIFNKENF
SMILES,z-score [1],composite z-score [2],z-score [3],z-score [4],z-score [5],z-score [6],z-score [7],z-score [8],z-score [9],z-score [10],z-score [11],z-score [12],z-score [13],z-score [14],z-score [15],z-score [16],z-score [17],z-score [18],z-score [19],z-score [20]
CCOC(=O)C[C@H]1[C@H](OC(=O)Cc2ccc3c(c2)OCO3)[C@@H](NC(=O)C2CCCCC2)c2cc(OCCCO)ccc2N1C(=O)c1ccc2ccccc2n1,0.699 (inactive),-0.106,1.88 (inactive),-0.954 (inactive),-0.13 (inactive),-2.2 (inactive),1.17,-1.86 (inactive),0.214 (inactive),-2.62,0.177,1.72,0.726,0.435,-1.18,-2.42,0.436 (inactive),0.602,-0.703,0.125 (inactive)
O=C1NC(=O)C2C1C=CC(C(O)c1ccc(Br)cc1)N2Nc1ccccn1 (stereo not given),-0.325 (inactive),0.5,-0.0691 (inactive),-1.06 (inactive),0.215 (inactive),-1.94 (inactive),0.599,-1.54 (inactive),-2.6 (inactive),-1.93,0.636,0.805,0.909,-0.0483,-0.767,-0.169,0.195 (inactive),0.698,-0.273,-1.58 (inactive)
C[C@]1(C(=O)NC2CC2)c2ccccc2C(=O)N(Cc2ccc(OC(F)(F)F)cc2)[C@H]1c1ccc(CO)cc1,0.323 (inactive),-0.0186,3.33 (inactive),0.258 (inactive),4.64 (inactive),0.0105 (inactive),-0.111,0.264 (inactive),0.731 (inactive),0.138,-0.176,-0.138,0.415,-0.105,0.142,2.32,-0.116 (inactive),0.917,-0.316,0.306 (inactive)
CC(C)C(CO)N1C(=O)[C@]2(C)C3C(=O)OCCC/C=C\[C@H]3OC23C=CCN(c2ccc(Cl)cc2)C(=O)[C@@H]13 (stereo not given in full),-0.785 (inactive),-0.0929,1.12 (inactive),0.31 (inactive),0.787 (inactive),0.673 (inactive),-0.197,1.47 (inactive),1.04 (inactive),1.69,-0.0554,-0.199,1.08,0.547,0.163,-0.484,-0.52 (inactive),-0.634,-0.0291,-0.503 (inactive)
O=C1O[C@@H](c2ccccc2)[C@@H](c2ccccc2)N2[C@@H](c3ccc(O)cc3)[C@]3(C(=O)Nc4ccc(C#CCCO)cc43)[C@@H](C(=O)Nc3nc4ccccc4s3)[C@H]12,0.341 (inactive),0.139,1.35 (inactive),1.19 (inactive),-0.743 (inactive),1.63 (inactive),-0.435,1.1 (inactive),0.604 (inactive),-0.073,1.06,0.225,0.609,-2.66,-2.65,-3.79,-1.3 (inactive),-0.503,-1.03,0.621 (inactive)
CC(C)(C)OC(=O)CC[C@]1(C(=O)NCCN2CCOCC2)N=C(c2ccc(OCCCO)cc2)O[C@H]1c1ccccc1N=[N+]=[N-],-0.105 (inactive),0.591,31.3 (active),29.2 (active),2.64 (inactive),6.62 (inactive),-0.136,-2.46 (inactive),1.62 (inactive),-1.99,-0.877,0.303,0.309,-0.603,-0.711,1.27,1.21 (inactive),-0.683,-0.961,-0.201 (inactive)
CC(C)(C)OC(=O)CC[C@]1(C(=O)NCCN2CCOCC2)N=C(c2ccc(OCCCO)cc2)O[C@H]1c1ccccc1,0.167 (inactive),0.119,12.5 (active),1.5 (inactive),0.531 (inactive),0.47 (inactive),-0.501,0.618 (inactive),1.54 (inactive),1.42,1.01,-1.82,0.549,0.251,-0.51,-0.342,0.134 (inactive),-0.69,-0.158,0.0762 (inactive)
CCCCN1CC=CC23O[C@@H]4/C=C\CCC(C)OC(=O)C4[C@H]2C(=O)N(CCCCCCO)[C@@H]3C1=O (stereo not given in full),0.622 (inactive),-0.145,0.548 (inactive),0.31 (inactive),0.573 (inactive),0.454 (inactive),1.81,1.2 (inactive),0.112 (inactive),2.3,-0.0164,0.736,1.11,1.79,-0.273,0.375,0.145 (inactive),0.336,-0.563,0.254 (inactive)
CCCCN1CC=CC23O[C@@H]4C=CCOC(=O)[C@@H]4[C@H]2C(=O)N(CCCO)[C@@H]3C1=O (stereo not given in full),0.915 (inactive),-0.0075,-0.062 (inactive),-0.921 (inactive),0.836 (inactive),-1.43 (inactive),0.385,0.05 (inactive),-0.101 (inactive),-0.234,-0.117,1.11,-0.49,0.799,-0.304,-1.11,0.111 (inactive),-0.702,0.797,-1.28 (inactive)
COc1ccc(CCNC(=O)[C@@]2(Sc3ccc(C)cc3)CC(=O)N(Cc3cc(C(F)(F)F)cc(C(F)(F)F)c3)[C@@H]2c2ccc(CO)cc2I)cc1,0.0818 (inactive),0.0509,10.5 (active),1.25 (inactive),-0.459 (inactive),0.132 (inactive),0.179,1.15 (inactive),-1.07 (inactive),0.562,0.154,-0.208,0.0649,-1.46,-1.96,-1.08,-0.208 (inactive),-0.165,-2.1,0.469 (inactive)
CC(C)(C)OC(=O)CC[C@@]1(C(=O)O)N=C(c2ccc(OCCCO)cc2)O[C@@H]1c1ccccc1,0.0442 (inactive),0.284,6.52 (inactive),0.0947 (inactive),-0.819 (inactive),0.0734 (inactive),-0.407,0.104 (inactive),1.27 (inactive),0.548,-0.662,-0.982,-0.289,-0.764,0.335,-0.602,-0.445 (inactive),0.855,-0.939,0.477 (inactive)
CC(=O)N1Cc2ccccc2C[C@]2(N=C(c3ccc(OCCCO)cc3)O[C@@H]2c2ccccc2)C1=O,1.23 (inactive),-0.0536,26 (active),16.1 (active),1.17 (inactive),3.32 (inactive),0.463,-1.31 (inactive),0.13 (inactive),-1.9,-1.07,0.749,-0.351,-2.28,-3.5,0.462,-0.202 (inactive),-0.954,-0.637,-2.76 (inactive)
C[n+]1ccc(CCCO)cc1,-0.885 (inactive),0.33,0.599 (inactive),-0.0234 (inactive),1.87 (inactive),0.131 (inactive),-0.283,0.176 (inactive),-0.435 (inactive),-1.72,-0.566,0.927,-0.96,0.375,-1.77,-0.0921,-0.321 (inactive),-0.502,0.0343,-1.15 (inactive)
COc1cc(CO)cc(I)c1O[C@H]1C=C(C(=O)NCCO)C[C@@H](NCc2ccccc2F)[C@@H]1O,1.96 (inactive),-0.117,22.2 (active),4.37 (inactive),3.59 (inactive),1.09 (inactive),0.51,0.0575 (inactive),-0.344 (inactive),-1.69,0.687,-0.512,0.496,0.0067,0.12,-0.0312,-0.561 (inactive),0.231,-1.59,0.106 (inactive)
CC(C)C(=C=CC[C@@H](O)c1ccccc1OCCO)C[C@@H](O)COCc1ccccc1,1.6 (inactive),-0.103,6.77 (inactive),2.19 (inactive),-1.43 (inactive),-0.119 (inactive),0.86,0.0182 (inactive),0.489 (inactive),-1.52,1.03,0.435,0.146,-0.338,-0.399,0.324,0.791 (inactive),0.0761,0.339,0.15 (inactive)
CN1C(=O)[C@@]2(CCS(=O)(=O)c3ccccc3)N=C(c3ccc(OCCCO)cc3)O[C@H]2c2ccccc21,0.583 (inactive),-0.0003,30.1 (active),23.3 (active),0.141 (inactive),0.914 (inactive),0.836,-2.59 (inactive),0.479 (inactive),-0.917,0.524,1.1,-0.0319,-0.624,-0.517,0.214,0.426 (inactive),-0.776,0.111,-0.254 (inactive)
Cc1ccc(F)cc1S(=O)(=O)N[C@@H]1CCN(Cc2ccc(Oc3ccccc3)cc2)C1,-12.2 (active),0.266,7.61 (inactive),1.9 (inactive),0.701 (inactive),1.19 (inactive),-0.766,-0.615 (inactive),-1.08 (inactive),-1.67,-1.26,-0.119,-1.25,-3.43,-3.16,0.998,0.546 (inactive),-1.19,-2.3,-0.214 (inactive)
Cc1ccc(S[C@]2(C(=O)NC(C)C)CC(=O)N(C3Cc4ccccc4C3)[C@@H]2c2ccc(CO)cc2I)cc1,0.135 (inactive),-0.788,8.47 (active),1.39 (inactive),1.67 (inactive),0.13 (inactive),-0.086,1.87 (inactive),-1.89 (inactive),1.23,0.6,-0.345,0.425,-1.7,-1.29,0.221,-0.277 (inactive),-0.697,-2.19,-0.526 (inactive)
